Reference: paper PMC7862700, “An all-to-all approach to the identification of sequence-specific readers for epigenetic DNA modifications on cytosine”

Legend:
Assay in all cases: DAPPL (digital affinity profiling via proximity ligation, sequencing); 10 mM Tris-HCl pH 7.5, 50 mM NaCl, 1 mM DTT, 4% glycerol, room temperature, 30 min; GST-TFs on glutathione beads, 16-mer random dsDNA library, 0.1% formaldehyde crosslink after washing; high values mean tight binding
FEV = molecular target: T1, FEV (Homo sapiens, UniProt Q99581 1-238); conditions: protein: recombinant; tags: N-terminal GST; dsDNA, one strand shown
T1 sequence: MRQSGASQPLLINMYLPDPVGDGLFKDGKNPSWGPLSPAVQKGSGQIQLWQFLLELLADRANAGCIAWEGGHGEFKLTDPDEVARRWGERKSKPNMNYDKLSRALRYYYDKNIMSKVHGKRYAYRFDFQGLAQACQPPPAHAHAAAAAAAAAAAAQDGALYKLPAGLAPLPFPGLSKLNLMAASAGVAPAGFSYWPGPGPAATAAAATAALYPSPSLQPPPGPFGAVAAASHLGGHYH
Outline: (§1)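 Human transcription factors carrying a GST fusion were produced in yeast, bound to glutathione beads, tagged with DNA barcodes and pooled together with a tag-only sample. Each pool was held with 200 nmole of a random double-stranded 16-mer DNA library in Tris/NaCl/DTT/glycerol buffer for 30 min at room temperature, then washed, crosslinked in 0.1% formaldehyde, proximity-ligated with BsaI/T4 ligase (1 h, 37 °C), PCR-amplified and sequenced on an Illumina NextSeq500. Binding signal is the read frequency of each hexamer for a given factor divided by its frequency in the tag-only sample.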

ETV5 = ETV5 (Homo sapiens, UniProt P41161 1-510); conditions: protein: recombinant; tags: N-terminal GST; dsDNA, one strand shown
Sequence of ETV5 (P41161 whole entry): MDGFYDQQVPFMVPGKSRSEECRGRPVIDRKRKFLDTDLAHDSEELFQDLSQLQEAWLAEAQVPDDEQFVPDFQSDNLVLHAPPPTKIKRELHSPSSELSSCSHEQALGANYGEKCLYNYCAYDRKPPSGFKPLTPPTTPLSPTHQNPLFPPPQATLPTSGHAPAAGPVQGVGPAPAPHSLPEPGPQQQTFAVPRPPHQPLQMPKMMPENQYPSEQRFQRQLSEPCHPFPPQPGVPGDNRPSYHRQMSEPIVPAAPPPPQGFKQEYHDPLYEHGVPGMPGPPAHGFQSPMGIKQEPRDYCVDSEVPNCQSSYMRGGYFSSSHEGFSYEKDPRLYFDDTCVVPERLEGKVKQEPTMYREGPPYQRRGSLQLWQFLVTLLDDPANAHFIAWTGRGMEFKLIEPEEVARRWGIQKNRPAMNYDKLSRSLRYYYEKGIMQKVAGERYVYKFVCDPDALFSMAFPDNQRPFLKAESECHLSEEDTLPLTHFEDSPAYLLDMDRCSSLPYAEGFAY
Outline: as §1

HSF1 = HSF1 (Homo sapiens, UniProt Q00613 1-529); conditions: protein: recombinant; tags: N-terminal GST; chain copies: 3; dsDNA, one strand shown
Sequence of HSF1 (Q00613 whole entry): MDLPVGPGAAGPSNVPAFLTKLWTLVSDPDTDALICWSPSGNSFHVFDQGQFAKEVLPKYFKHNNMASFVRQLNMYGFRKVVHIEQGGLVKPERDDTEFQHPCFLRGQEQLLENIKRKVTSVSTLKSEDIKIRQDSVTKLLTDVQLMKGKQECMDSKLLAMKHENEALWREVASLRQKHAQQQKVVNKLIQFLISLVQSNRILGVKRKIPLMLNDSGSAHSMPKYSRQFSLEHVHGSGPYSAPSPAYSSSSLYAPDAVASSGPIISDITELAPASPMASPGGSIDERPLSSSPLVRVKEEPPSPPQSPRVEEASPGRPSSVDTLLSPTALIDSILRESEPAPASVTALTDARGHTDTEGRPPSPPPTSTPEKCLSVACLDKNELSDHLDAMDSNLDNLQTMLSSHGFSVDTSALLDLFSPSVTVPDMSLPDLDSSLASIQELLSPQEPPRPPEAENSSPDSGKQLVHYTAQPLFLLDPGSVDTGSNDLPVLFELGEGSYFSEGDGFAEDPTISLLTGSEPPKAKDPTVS
Outline: as §1

SPIC = molecular target: T2, SPIC (Homo sapiens, UniProt Q8N5J4 1-248); conditions: protein: recombinant; tags: N-terminal GST; dsDNA, one strand shown
T2 sequence: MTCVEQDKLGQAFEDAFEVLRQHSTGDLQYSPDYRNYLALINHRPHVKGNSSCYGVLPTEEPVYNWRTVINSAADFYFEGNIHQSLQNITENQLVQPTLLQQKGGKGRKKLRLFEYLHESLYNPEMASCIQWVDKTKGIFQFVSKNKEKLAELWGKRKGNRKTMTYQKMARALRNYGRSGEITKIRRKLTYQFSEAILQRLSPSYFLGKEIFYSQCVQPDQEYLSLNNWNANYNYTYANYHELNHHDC
Outline: as §1

ELF4 = ELF4 (Homo sapiens, UniProt Q99607 1-663); conditions: protein: recombinant; tags: N-terminal GST; dsDNA, one strand shown
Sequence of ELF4 (Q99607 whole entry): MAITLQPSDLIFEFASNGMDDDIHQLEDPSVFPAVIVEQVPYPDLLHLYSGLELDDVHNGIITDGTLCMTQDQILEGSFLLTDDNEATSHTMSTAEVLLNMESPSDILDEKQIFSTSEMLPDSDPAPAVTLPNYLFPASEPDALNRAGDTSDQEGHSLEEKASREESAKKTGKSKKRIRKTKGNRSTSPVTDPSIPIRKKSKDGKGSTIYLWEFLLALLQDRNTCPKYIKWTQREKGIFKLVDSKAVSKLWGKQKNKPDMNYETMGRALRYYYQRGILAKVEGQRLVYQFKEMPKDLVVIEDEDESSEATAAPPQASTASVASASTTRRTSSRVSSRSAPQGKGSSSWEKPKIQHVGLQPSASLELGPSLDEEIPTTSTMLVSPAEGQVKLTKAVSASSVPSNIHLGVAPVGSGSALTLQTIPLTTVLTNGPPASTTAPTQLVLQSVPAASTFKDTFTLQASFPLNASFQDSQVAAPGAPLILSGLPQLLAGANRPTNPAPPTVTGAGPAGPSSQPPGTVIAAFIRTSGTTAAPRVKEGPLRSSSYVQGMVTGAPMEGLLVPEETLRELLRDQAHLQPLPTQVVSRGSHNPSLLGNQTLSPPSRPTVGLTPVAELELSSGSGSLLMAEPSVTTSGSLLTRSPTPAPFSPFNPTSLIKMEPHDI
Outline: as §1

ELK4 = molecular target: T3, ELK4 (Homo sapiens, UniProt P28324-2 1-405); conditions: protein: recombinant; tags: N-terminal GST; dsDNA, one strand shown
T3 sequence: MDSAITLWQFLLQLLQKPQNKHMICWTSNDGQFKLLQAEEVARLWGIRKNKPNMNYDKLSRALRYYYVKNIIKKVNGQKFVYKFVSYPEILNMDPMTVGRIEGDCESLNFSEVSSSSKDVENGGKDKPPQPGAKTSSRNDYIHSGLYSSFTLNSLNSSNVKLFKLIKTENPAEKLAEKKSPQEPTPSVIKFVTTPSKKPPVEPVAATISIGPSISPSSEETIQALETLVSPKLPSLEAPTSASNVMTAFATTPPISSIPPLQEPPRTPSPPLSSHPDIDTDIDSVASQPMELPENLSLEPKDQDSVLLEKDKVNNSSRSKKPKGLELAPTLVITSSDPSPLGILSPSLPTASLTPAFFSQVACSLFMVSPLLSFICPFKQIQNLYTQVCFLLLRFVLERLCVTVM
Outline: as §1

ETV2 = molecular target: T4, ETV2 (Homo sapiens, UniProt O00321 1-342); conditions: protein: recombinant; tags: N-terminal GST; dsDNA, one strand shown
T4 sequence: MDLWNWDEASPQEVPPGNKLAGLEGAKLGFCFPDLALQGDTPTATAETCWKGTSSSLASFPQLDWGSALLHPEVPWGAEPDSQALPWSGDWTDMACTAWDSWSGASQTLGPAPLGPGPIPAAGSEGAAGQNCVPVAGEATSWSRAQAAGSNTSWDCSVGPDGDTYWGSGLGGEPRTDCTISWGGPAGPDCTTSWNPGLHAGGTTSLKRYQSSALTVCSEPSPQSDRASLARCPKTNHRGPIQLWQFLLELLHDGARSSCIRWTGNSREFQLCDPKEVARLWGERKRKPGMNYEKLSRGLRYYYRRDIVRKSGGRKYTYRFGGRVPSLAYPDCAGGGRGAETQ
Outline: as §1

ELF3 = molecular target: T5, ELF3 (Homo sapiens, UniProt P78545 1-371); conditions: protein: recombinant; tags: N-terminal GST; dsDNA, one strand shown
T5 sequence: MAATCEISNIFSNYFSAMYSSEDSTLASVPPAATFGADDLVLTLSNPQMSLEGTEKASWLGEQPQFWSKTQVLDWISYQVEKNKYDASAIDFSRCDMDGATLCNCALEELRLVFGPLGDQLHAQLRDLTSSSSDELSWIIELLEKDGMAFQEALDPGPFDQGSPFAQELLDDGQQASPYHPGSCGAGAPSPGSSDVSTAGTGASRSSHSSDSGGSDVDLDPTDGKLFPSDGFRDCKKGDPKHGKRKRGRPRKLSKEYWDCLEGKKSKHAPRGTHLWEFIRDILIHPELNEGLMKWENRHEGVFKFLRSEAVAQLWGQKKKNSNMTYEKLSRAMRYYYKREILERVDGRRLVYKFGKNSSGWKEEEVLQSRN
Outline: as §1

CRX = CRX (Homo sapiens, UniProt O43186 1-299); conditions: protein: recombinant; tags: N-terminal GST; dsDNA, one strand shown
Sequence of CRX (O43186 whole entry): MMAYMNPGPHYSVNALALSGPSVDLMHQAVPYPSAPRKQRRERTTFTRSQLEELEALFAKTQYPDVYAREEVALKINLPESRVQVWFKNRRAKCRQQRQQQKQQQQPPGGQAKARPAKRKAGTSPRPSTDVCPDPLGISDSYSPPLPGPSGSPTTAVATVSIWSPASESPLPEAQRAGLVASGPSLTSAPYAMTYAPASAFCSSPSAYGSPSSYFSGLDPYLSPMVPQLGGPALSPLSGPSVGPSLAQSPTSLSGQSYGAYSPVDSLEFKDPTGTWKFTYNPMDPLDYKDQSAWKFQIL
Outline: as §1

ETV1 = ETV1 (Homo sapiens, UniProt P50549 1-477); conditions: protein: recombinant; tags: N-terminal GST; dsDNA, one strand shown
Sequence of ETV1 (P50549 whole entry): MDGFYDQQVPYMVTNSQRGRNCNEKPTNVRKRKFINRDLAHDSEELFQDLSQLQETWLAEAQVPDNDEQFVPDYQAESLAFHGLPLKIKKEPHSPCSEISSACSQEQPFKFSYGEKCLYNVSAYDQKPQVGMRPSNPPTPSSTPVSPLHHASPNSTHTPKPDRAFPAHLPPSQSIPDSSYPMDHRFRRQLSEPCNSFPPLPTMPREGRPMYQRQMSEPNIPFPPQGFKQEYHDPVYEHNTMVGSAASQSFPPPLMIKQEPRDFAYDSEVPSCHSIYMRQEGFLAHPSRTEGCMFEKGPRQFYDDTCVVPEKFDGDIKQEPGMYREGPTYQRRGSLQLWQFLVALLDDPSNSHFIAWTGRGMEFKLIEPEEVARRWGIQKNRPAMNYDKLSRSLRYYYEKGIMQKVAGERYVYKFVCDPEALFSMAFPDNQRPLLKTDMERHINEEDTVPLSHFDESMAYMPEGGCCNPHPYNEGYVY
Outline: as §1

ERF = molecular target: T6, ERF (Homo sapiens, UniProt P50548 1-548); conditions: protein: recombinant; tags: N-terminal GST; dsDNA, one strand shown
T6 sequence: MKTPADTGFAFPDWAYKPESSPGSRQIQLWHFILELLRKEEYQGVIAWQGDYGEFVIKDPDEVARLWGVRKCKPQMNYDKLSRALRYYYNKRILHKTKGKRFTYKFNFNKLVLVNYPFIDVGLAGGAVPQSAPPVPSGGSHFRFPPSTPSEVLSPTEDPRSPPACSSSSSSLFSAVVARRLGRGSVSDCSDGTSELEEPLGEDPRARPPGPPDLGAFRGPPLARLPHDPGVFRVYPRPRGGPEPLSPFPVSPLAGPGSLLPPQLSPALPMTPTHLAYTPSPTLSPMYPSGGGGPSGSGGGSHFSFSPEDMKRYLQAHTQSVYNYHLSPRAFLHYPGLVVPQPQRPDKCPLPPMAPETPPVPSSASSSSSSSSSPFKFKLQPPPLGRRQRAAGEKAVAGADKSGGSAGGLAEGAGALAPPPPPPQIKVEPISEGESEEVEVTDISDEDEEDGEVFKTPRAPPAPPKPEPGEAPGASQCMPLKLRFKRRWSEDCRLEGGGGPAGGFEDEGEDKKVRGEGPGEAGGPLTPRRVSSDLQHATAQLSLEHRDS
Outline: as §1

ETV3L = molecular target: T7, ETV3L (Homo sapiens, UniProt Q6ZN32 1-361); conditions: protein: recombinant; tags: N-terminal GST; dsDNA, one strand shown
T7 sequence: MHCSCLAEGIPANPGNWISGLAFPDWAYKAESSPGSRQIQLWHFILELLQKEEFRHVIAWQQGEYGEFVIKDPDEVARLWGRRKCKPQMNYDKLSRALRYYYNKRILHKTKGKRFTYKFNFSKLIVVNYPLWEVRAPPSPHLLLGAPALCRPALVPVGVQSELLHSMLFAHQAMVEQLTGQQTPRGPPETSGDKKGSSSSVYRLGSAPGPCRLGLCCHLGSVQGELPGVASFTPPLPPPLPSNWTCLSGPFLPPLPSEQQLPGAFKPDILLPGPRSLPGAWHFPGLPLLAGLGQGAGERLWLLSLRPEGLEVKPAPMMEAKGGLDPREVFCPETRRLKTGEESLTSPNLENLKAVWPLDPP
Outline: as §1

ETS2 = molecular target: T8, ETS2 (Homo sapiens, UniProt P15036 1-469); conditions: protein: recombinant; tags: N-terminal GST; dsDNA, one strand shown
T8 sequence: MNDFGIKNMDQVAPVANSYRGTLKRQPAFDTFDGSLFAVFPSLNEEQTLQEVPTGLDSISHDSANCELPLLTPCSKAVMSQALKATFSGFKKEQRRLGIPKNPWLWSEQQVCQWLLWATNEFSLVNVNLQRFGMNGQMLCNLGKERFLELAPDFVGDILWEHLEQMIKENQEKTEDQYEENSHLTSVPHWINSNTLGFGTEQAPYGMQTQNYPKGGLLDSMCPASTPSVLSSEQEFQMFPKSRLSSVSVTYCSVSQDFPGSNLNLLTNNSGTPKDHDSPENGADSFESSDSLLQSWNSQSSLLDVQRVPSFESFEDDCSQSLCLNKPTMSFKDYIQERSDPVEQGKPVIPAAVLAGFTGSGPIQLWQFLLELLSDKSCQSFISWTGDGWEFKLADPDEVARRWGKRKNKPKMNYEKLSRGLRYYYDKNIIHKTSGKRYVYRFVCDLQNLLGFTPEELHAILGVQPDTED
Outline: as §1

SPDEF = molecular target: T9, SPDEF (Homo sapiens, UniProt O95238 1-335); conditions: protein: recombinant; tags: N-terminal GST; dsDNA, one strand shown
T9 sequence: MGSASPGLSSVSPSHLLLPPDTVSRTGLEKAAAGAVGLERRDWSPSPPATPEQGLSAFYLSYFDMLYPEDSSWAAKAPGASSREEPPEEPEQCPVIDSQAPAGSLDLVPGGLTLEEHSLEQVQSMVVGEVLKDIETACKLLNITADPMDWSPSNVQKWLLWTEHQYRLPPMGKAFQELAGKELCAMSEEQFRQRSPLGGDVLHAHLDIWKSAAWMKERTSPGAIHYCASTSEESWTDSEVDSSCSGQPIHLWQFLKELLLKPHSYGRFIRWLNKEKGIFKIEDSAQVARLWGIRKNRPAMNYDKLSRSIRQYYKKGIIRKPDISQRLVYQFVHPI
Outline: as §1

ETV7 = molecular target: T10, ETV7 (Homo sapiens, UniProt Q9Y603 1-341); conditions: protein: recombinant; tags: N-terminal GST; dsDNA, one strand shown
T10 sequence: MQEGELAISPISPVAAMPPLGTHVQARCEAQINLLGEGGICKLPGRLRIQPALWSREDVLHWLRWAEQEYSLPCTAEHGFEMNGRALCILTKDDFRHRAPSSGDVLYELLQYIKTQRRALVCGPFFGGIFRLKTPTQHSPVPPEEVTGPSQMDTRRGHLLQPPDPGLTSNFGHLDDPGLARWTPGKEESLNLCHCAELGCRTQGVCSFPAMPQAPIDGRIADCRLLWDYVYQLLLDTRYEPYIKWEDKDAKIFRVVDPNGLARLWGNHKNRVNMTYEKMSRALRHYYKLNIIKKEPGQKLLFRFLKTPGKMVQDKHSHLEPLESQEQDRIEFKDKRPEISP
Outline: as §1

ELF5 = molecular target: T11, ELF5 (Homo sapiens, UniProt Q9UKW6-2 1-255); conditions: protein: recombinant; tags: N-terminal GST; dsDNA, one strand shown
T11 sequence: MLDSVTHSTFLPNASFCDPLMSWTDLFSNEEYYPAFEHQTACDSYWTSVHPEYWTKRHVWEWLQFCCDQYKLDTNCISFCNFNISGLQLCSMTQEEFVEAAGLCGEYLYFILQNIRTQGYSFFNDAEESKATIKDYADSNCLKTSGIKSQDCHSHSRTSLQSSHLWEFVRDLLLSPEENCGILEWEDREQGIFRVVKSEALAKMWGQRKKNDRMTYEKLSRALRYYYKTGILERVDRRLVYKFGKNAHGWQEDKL
Outline: as §1

ETV3 = molecular target: T12, ETV3 (Homo sapiens, UniProt P41162-2 1-143); conditions: protein: recombinant; tags: N-terminal GST; dsDNA, one strand shown
T12 sequence: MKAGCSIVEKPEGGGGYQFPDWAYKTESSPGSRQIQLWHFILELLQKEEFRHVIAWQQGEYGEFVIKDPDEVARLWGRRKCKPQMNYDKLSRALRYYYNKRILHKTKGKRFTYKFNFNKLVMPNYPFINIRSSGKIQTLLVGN
Outline: as §1

ETV6 = ETV6 (Homo sapiens, UniProt P41212 1-452); conditions: protein: recombinant; tags: N-terminal GST; dsDNA, one strand shown
Sequence of ETV6 (P41212 whole entry): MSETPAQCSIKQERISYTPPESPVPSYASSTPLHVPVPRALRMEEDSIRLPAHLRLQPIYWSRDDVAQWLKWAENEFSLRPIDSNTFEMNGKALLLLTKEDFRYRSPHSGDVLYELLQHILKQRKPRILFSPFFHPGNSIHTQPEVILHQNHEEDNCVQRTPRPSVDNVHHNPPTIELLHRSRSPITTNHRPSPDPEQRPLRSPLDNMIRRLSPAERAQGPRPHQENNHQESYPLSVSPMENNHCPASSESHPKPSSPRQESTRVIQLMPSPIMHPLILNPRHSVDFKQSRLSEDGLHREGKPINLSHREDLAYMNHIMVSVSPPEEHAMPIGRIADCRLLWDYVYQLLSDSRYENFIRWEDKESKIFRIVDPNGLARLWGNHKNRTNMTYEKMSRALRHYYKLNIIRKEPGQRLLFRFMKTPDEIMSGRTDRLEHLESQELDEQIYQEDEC
Outline: as §1

TCCACA
binding signal (FEV): 1.21 fold enrichment (6-mer frequency, TF over GST control) | binding signal (ETV5): 1.25 fold enrichment (6-mer frequency, TF over GST control) | binding signal (HSF1): 1.36 fold enrichment (6-mer frequency, TF over GST control) | binding signal (SPIC): 1.31 fold enrichment (6-mer frequency, TF over GST control) | binding signal (ELF4): 1.27 fold enrichment (6-mer frequency, TF over GST control) | binding signal (ELK4): 1.25 fold enrichment (6-mer frequency, TF over GST control) | binding signal (ETV2): 1.17 fold enrichment (6-mer frequency, TF over GST control) | binding signal (ELF3): 1.22 fold enrichment (6-mer frequency, TF over GST control) | binding signal (CRX): 1.1 fold enrichment (6-mer frequency, TF over GST control) | binding signal (ETV1): 1.15 fold enrichment (6-mer frequency, TF over GST control) | binding signal (ERF): 1.31 fold enrichment (6-mer frequency, TF over GST control) | binding signal (ETV3L): 1.24 fold enrichment (6-mer frequency, TF over GST control) | binding signal (ETS2): 1.29 fold enrichment (6-mer frequency, TF over GST control) | binding signal (SPDEF): 1.25 fold enrichment (6-mer frequency, TF over GST control) | binding signal (ETV7): 1.17 fold enrichment (6-mer frequency, TF over GST control) | binding signal (ELF5): 1.13 fold enrichment (6-mer frequency, TF over GST control) | binding signal (ETV3): 1.2 fold enrichment (6-mer frequency, TF over GST control) | binding signal (ETV6): 1.25 fold enrichment (6-mer frequency, TF over GST control)
